# Reference: PubChem BioAssay (NCATS)
# Several values for one entry are separate records, joined by “and”; a condition that tells them apart may be missing. Identical values can stand only once. Results filed as inconclusive are left out. Activity calls are given as the source filed them. Unless noted, calls come from the whole dose curve; as a rule, active = well fitted curve in the direction sought with a large enough effect; inconclusive = small, poorly fitted or top-dose-only effect, or another doubt; inactive = no such curve, though single readings can be large; an effect the other way counts as inactive or inconclusive.
# Tests used:
# [1] = qHTS Assay for Identifying Gametocytocidal Compounds (AID 743244);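 note: % is set by controls: 0 for no effect and ±100 for the full control effect; actives lower the fluorescent signal which means gametocytes are killed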; conditions: P. falciparum 3D7 stage III-V gametocytes, alamarBlue, 72 h; max response: stronger effect = lower value
# Outline: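 P. falciparum 3D7 stage III–V gametocytes (20,000 cells/well) were exposed to compounds for 72 h at 37 °C, 5% CO2. AlamarBlue was then added for 24 h; decreased resorufin fluorescence (Ex 525/Em 598 nm) indicated loss of viability.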
# [2] = qHTS profiling of the MIPE4 collection as inhibitors of Plasmodium falciparum (3D7) proliferation (AID 743344; call rule not given here;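 note: scaled between DMSO vehicle wells and 0.29 µM artemisinin as full inhibition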); conditions: P. falciparum 3D7 in erythrocytes, SYBR Green DNA fluorescence, 72 h; at 28.5 µM (top of the series) unless noted
# Outline: (§1)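 Erythrocytes infected with P. falciparum (0.3% parasitemia, 2.5% hematocrit) incubated with compounds 72 h at 37 C, 5% CO2. Lysis with saponin/Triton buffer containing SYBR Green I, overnight at room temperature in the dark; DNA fluorescence (485/535 nm) normalised to 0.29 uM artemisinin and DMSO.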
# [3] = qHTS profiling of the MIPE4 collection as inhibitors of Plasmodium falciparum (DD2) proliferation (AID 743345; call rule not given here); conditions: P. falciparum Dd2 in erythrocytes, SYBR Green DNA, 72 h; at 28.5 µM (top of the series) unless noted
# Outline: as §1
# [4] = qHTS profiling of the MIPE4 collection as inhibitors of Plasmodium falciparum (HB3) proliferation (AID 743347; call rule not given here;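 note: plate controls were DMSO vehicle wells for no effect and artemisinin wells for full effect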); conditions: P. falciparum HB3 in erythrocytes, SYBR Green DNA, 72 h; at 28.5 µM (top of the series) unless noted
# Outline: as §1
# [5] = High-throughput drug toxicity screening in the BPDCN cell line Gen2.2 (AID 1224824; call rule not given here;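 note: cells exposed to compounds for 48 h before reading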); conditions: Gen2.2 BPDCN cells; at 45.8 µM (top of the series) unless noted
# Outline: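 Readout is ATP luminescence from Gen2.2 cells after two days of drug exposure in serum-containing medium at 37 °C. Values express percent activity, with vehicle defining full signal and 9.2 uM bortezomib defining zero.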
# [6] = High-throughput drug toxicity screening in the BPDCN cell line Cal-1 (AID 1224825; call rule not given here); conditions: Cal-1 BPDCN cell viability, qHTS; at 45.8 µM (top of the series) unless noted
# Outline: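 Cal-1 cells, 500 per well in phenol-red-free RPMI with 10% FBS, exposed to compounds for 48 hours at 37C, 5% CO2. Viability read by CellTiter-Glo luminescence; percent activity normalized to DMSO (100%) and 9.2 uM bortezomib final (0%).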
# [7] = qHTS assay for measurement of the activity of small molecule inhibitors on Zika virus induced Caspase-3 activity in human iPSC derived neural progenitor cells (hNPCs) (AID 1224857); note: % of control where 0% means no effect; nearly all actives have a fitted effect of over 65% in size
# Outline: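 hNPCs seeded 350 cells/well, cultured 16–20 h; compounds added 1 h before ZIKV (2 FFU/cell), 37 C 6 h. Caspase-Glo 3/7 luminescence after 30 min RT; % inhibition from induction scaled to uninfected (0%) and infected (100%) wells.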
# [8] = qHTS assay for measurement of the activity of small molecule inhibitors on Zika virus induced Caspase-3 activity in human astrocytoma cells (AID 1224859);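 note: plate controls were ZIKV-infected untreated cells for no effect and uninfected cells for full effect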
# Outline: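 Luminescence read-out (Caspase-Glo 3/7, 30 min RT) of caspase activity in SNB-19 cells infected 6 h with ZIKV, 2 FFU/cell, after 1 h compound pretreatment; % inhibition from induction normalised to uninfected (0%) and infected (100%) wells.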
# [9] = qHTS Screen of the MIPE 4.0 Collection Against Ewings Sarcoma (RDES) (AID 1259252); note: nearly all actives have a fitted effect of over 35% in size; note: potency is the fitted concentration of half-maximal effect
# Outline: (§2)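 Dose series incubated 48 h with cells in RPMI plus 5% FBS, glutamine and penicillin/streptomycin; cell viability then quantified via CellTiter-Glo.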
# [10] = qHTS Screen of the MIPE 4.0 Collection Against Ewings Sarcoma (TC71) (AID 1259253); note: nearly all actives have a fitted effect of over 40% in size; note: potency is the fitted concentration of half-maximal effect
# Outline: as §2
# [11] = qHTS Screen of the MIPE 4.0 Collection Against Ewings Sarcoma (EW8) (AID 1259255); note: nearly all actives have a fitted effect of over 35% in size; note: potency is the fitted concentration of half-maximal effect;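 for viability: 100% = DMSO-treated cells and 0% = medium-only wells without cells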
# Outline: as §2
# [12] = qHTS Screen of the MIPE 4.0 Collection Against Ewings Sarcoma (TC32) (AID 1259256); note: nearly all actives have a fitted effect of over 45% in size; note: potency is the fitted concentration of half-maximal effect
# Outline: as §2
# [13] = target: Hexokinase-4 (Homo sapiens) + Glucokinase regulatory protein (Homo sapiens) (UniProt P35557+Q14397); test: qHTS assay for inhibitors of recombinant human GCK-GKRP interaction: HTRF assay (AID 743207);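 note: 0% = DMSO with GCK present and -100% = DMSO wells lacking GCK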
# Hexokinase-4 (Homo sapiens) + Glucokinase regulatory protein (Homo sapiens), sequence (P35557 whole entry, looked up): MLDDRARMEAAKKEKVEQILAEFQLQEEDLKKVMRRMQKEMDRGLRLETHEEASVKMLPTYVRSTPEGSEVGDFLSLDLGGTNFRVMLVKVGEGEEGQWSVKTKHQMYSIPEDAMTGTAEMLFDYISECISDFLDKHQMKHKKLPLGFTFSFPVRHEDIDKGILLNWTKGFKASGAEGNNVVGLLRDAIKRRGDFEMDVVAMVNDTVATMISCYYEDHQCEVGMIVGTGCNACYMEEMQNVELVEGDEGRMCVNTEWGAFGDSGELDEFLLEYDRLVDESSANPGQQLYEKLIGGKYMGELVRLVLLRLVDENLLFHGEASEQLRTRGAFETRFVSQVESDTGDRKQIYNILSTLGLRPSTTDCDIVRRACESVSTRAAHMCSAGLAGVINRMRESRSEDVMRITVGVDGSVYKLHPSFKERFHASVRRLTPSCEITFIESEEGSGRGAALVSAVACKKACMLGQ
# Hexokinase-4 (Homo sapiens) + Glucokinase regulatory protein (Homo sapiens), sequence (Q14397 whole entry, looked up): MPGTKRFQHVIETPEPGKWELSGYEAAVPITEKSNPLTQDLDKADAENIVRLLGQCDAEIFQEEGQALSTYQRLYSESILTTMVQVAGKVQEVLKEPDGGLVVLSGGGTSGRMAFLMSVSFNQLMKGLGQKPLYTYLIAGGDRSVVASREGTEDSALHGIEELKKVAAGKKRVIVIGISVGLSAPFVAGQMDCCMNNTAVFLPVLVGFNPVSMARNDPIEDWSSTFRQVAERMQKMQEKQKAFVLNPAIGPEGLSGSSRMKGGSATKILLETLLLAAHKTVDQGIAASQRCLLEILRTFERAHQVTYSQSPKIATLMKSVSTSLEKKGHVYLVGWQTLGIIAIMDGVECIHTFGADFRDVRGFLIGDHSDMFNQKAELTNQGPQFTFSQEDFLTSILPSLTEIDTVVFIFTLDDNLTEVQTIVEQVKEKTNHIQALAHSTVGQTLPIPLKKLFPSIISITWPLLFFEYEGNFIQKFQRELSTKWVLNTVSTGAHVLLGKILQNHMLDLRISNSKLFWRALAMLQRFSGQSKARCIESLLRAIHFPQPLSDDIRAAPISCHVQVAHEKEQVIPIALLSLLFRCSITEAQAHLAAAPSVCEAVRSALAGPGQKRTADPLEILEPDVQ
# Outline: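 Titration screening format: recombinant GST-GCK and FLAG-GKRP at 5 nM, S6P at 2 uM, labelled anti-tag antibodies, 60 min at RT, dual-wavelength HTRF readout.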
# [14] = qHTS profiling of the MIPE4 collection as inhibitors of Plasmodium falciparum (DD2) proliferation (Rep 2) (AID 743346; call rule not given here); conditions: P. falciparum Dd2 in erythrocytes, SYBR Green DNA, 72 h; at 28.5 µM (top of the series) unless noted
# Outline: as §1
# [15] = qHTS assay to identify small molecule inhibitors of chordoma cells - UCH-1 (AID 1259355); note: % is set by controls: 0 for no effect and ±100 for the full control effect; nearly all actives have a fitted effect of over 55% in size
# Outline: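 Cells (800/well) were seeded and left overnight at 37 C, 5% CO2, then treated with drugs at 15 concentrations plus a combination mix of auranofin, camptothecin, doxorubicin, rubitecan and topotecan. Viability after 48hr was read by CellTiter-Glo luminescence.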
# [16] = qHTS assay for cell viability of HEK293 cells (AID 743288); conditions: ATP luminescence (CellTiter-Glo), 18 h; max response: stronger effect = lower value; note: % is set by controls: 0 for no effect and ±100 for the full control effect; nearly all actives have a fitted effect of over 50% in size
# Outline: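 Luminescent ATP quantitation served as the viability read-out. Cells (parental HEK293, 2,000/well) received compounds after at least 5 h at 37 C and were exposed for 18 h before a 30 min room-temperature reagent step.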
# [17] = qHTS assay for cell viability of the p53RE-bla HCT-116 cell line (AID 743292); note: % is set by controls: 0 for no effect and ±100 for the full control effect; nearly all actives have a fitted effect of over 55% in size
# Outline: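 CellSensor p53RE-bla HCT-116 cells (4,000/well) pre-incubated 5 h at 37 C, then exposed to compounds in DMSO for 16 h at 37 C. Viability read as ATP content by CellTiter-Glo luminescence after 30 min at room temperature.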
Structure (SMILES),max response [1],"parasite growth, % of DMSO control [2] [%]","parasite growth remaining, % of DMSO control (lower = more inhibition) [3] [%]","growth, % of control [4] [%]","cell viability, % of control (lower = more cytotoxic) [5] [%]",viability (% of control) [6] [%],Potency [7],Potency [8],Potency [9],Potency [10],Potency [11],Potency [12],outcome [13],"parasite growth, % of control (lower = inhibition) [14] [%]",Potency [15],max response [16],Potency [17]
CNS(=O)(=O)CCc1ccc2[nH]cc(C3CCN(C)CC3)c2c1,4.41% (inactive),97.5,87.2,92.7,238,23.9,inactive,inactive,0.372 µM (active),0.235 µM (active),2.64 µM (active),1.48 µM (active),,,,,
O=C(O)C1CCCN(CCC=C(c2ccccc2)c2ccccc2)C1 (stereo not given),17.5% (inactive),82.1,103,101,145,127,inactive,inactive,11.8 µM (active),9.35 µM (active),13.2 µM (active),9.35 µM (active),inactive,,,,
CCOC(=O)c1ccc(OC(=O)CCCCCN=C(N)N)cc1,-8.62% (inactive),93,89.5,80.6,186,106,inactive,inactive,inactive,inactive,inactive,inactive,,118,,,
COc1cc(NCc2ccc3nc(N)nc(N)c3c2C)cc(OC)c1OC,,15.9,7.41,19.6,8.74,3.95,inactive,inactive,3.32 µM (active),0.833 µM (active),1.32 µM (active),0.833 µM (active),,10.9,,,
CC(C)OC(=O)OCOP(=O)(CO[C@H](C)Cn1cnc2c(N)ncnc21)OCOC(=O)OC(C)C,5.62% (inactive) and 30.5% (inactive),,,,162,42.8,inactive,inactive,inactive,18.7 µM (active),23.5 µM (active),,,,,,
COc1ccc(-c2ccc3cc(C(=O)O)ccc3c2)cc1C12CC3CC(CC(C3)C1)C2,23.8% (inactive),66.2,98.8,111,521,112,inactive,inactive,2.09 µM (active),,inactive,,,58.3,inactive,,
CC1=NN(c2ccccc2)C(=O)C1,-1.13% (inactive),89.4,94.6,103,112,99.8,,inactive,inactive,inactive,inactive,inactive,,86.2,inactive,-6.75% (inactive) and -3.56% (inactive),inactive
